Drawing on PubChem BioAssay, this text covers viability, differential viability (reversal) and inhibition for 20 compounds.

Assay [1] is described as follows: HUVEC growth inhibition – cell-based, human, primary screen (AID 575;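 active = viability at or below 30% in both replicate assays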;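 note: 100% = median of untreated cell wells with 0.1% DMSO on each plate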). Particulars: HUVEC proliferation, CellTiter-Glo luminescence, 72 h; at 10 µM; stronger effect = lower value. For orientation: In ATP-based viability assays light output follows the ATP content of the culture.
A short description of assay [2]: H69AR cell proliferation blockers – human, duplicate replicates, primary screen (AID 580;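 active = viability at or under a set limit in both replicates, limit being median viability minus 3 SD, cut at about 48% in these data, passing the limit was not always enough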;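 note: 100% = mean luminescence of untreated wells and 0% = no signal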). Particulars: H69AR lung tumor cells viability, ATP luminescence, 72 h; at 10 µM; stronger effect = lower value.
A short description of assay [3]: MRP1 drug-resistance reversers in H69AR cells – cell-based, doxorubicin co-treatment, pilot screen (AID 601;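 active = viability loss from added drug above about 55%, and viability with drug at most 40%, in both replicates, limit read from the data, passing the limit was not always enough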). Conditions: CellTiter-Glo, 72 h, at 10 µM; for differential viability (reversal): stronger effect = higher value.
A short description of assay [4]: yeast transport mutant growth inhibition pilot in 384-well plates, post-Golgi transport modulator project (AID 636; in the data active = inhibition above about 31%). Particulars: absorbance 615 nm, about 18 h, stronger effect = higher value.
A short description of assay [5]: growth suppression of yeast trafficking mutant, preliminary HTS, modulators of trafficking downstream of Golgi apparatus project, 1536-format plate, OD 615 nm (AID 637). Particulars: yeast transport mutant growth, absorbance 615 nm, 18 h; stronger effect = higher value.
Setting [6] is: H69AR cells + 2 uM doxorubicin, measured here: viability with 2 uM doxorubicin, stronger effect = lower value.
The mark [7] stands for this setting: H69AR cells, compound alone cytotoxicity.

Molecules are shown by their SMILES. Calls of active or inactive are those of the source. Cut-off read from the data, not from the text of the source, unless noted: active = inhibition above about 30%; inactive = the rest.

A word on the viability: it is a read-out of living cells in per cent, often relative to untreated cells. What is called inhibition is the drop in the measured response relative to a control, in per cent. Turning to `Cc1ccc(Nc2nnns2)cc1C`, the viability in assay [1] was 84.6% (inactive); in assay [2] it was 99.8% (inactive); in assay [3] (setting [6]) it was 89.7%; in assay [3] (setting [7]), 99.8%. In assay [3] (H69AR cells + 2 uM doxorubicin), the differential viability (reversal) was 10.1% (inactive). Further, the results for the inhibition in assay [4] and in assay [5] were -1.04% (inactive) and -3.02% (inactive), respectively.

For the compound `CS(=O)(=O)N1CCC(C(=O)NCCC2=CCCCC2)CC1`, the viability was 99.7% (inactive) in assay [1], 99.9% (inactive) in assay [2], 79.6% in assay [3] (setting [6]) and 99.9% in assay [3] (setting [7]). In addition, the differential viability (reversal) in assay [3] (H69AR cells + 2 uM doxorubicin) was 20.4% (inactive). The values for the inhibition in assay [4] and in assay [5] were -5.73% (inactive) and -1.11% (inactive), respectively.

`N=c1ncn(CC(O)CN2CCOCC2)c2nc(N3CCOCC3)[nH]c12` (stereo not given): the viability was 92.6% (inactive) in assay [1], 98.6% (inactive) in assay [2], 86.2% in assay [3] (setting [6]) and 98.6% in assay [3] (setting [7]). In assay [3] (H69AR cells + 2 uM doxorubicin), the differential viability (reversal) is 12.4% (inactive). Further, the inhibition in assay [4] was 0.4% (inactive); in assay [5], -1.9% (inactive).

Turning to `CCOC(=O)CC(C#N)c1cn(C)c2ccccc12` (stereo not given), the viability is 86.6% (inactive) in assay [1], 88% (inactive) in assay [2], 92.2% in assay [3] (setting [6]) and 88% in assay [3] (setting [7]). Besides, the differential viability (reversal) in assay [3] (H69AR cells + 2 uM doxorubicin) is -4.15% (inactive). Moreover, the inhibition in assay [4] was -6.58% (inactive); in assay [5] it was -4.6% (inactive).

For the compound `CCCCOc1ccc(C(=O)N2CCC(C)CC2)cc1`, the viability in assay [1] was 111% (inactive); in assay [2], 104% (inactive); in assay [3] (setting [6]), 85.7%; in assay [3] (setting [7]) it was 104%. Further, the differential viability (reversal) in assay [3] (H69AR cells + 2 uM doxorubicin) is 17.9% (inactive). The inhibition is -3.2% (inactive) in assay [4] and 0.48% (inactive) in assay [5].

For the compound `CC1Cc2ccccc2N1S(=O)(=O)c1ccc2c(c1)n(C)c(=O)c(=O)n2C` (stereo not given), the viability in assay [1] was 80.8% (inactive); in assay [2], 83.7% (inactive); in assay [3] (setting [6]), 86.4%; in assay [3] (setting [7]) it was 83.7%. Besides, the differential viability (reversal) in assay [3] (H69AR cells + 2 uM doxorubicin) was -2.65% (inactive). Further, the inhibition in assay [4] was -4.93% (inactive); in assay [5], 0% (inactive).

Take `O=C1c2cccnc2C(=O)N1c1cccc(-c2nc3ccccc3o2)c1`: the viability is 111% (inactive) in assay [1], 92.9% (inactive) in assay [2], 86.4% in assay [3] (setting [6]) and 92.9% in assay [3] (setting [7]). Further, in assay [3] (H69AR cells + 2 uM doxorubicin), the differential viability (reversal) was 6.53% (inactive). Further, the inhibition was -6.27% (inactive) in assay [4] and 3.65% (inactive) in assay [5].

As for `CCc1nnc(NC(=O)OCc2ccccc2)s1`, the viability in assay [1] was 106% (inactive); in assay [2], 102% (inactive); in assay [3] (setting [6]) it was 94.9%; in assay [3] (setting [7]), 102%. Moreover, in assay [3] (H69AR cells + 2 uM doxorubicin), the differential viability (reversal) is 7.5% (inactive). The inhibition in assay [4] was -0.91% (inactive); in assay [5], 11.4% (inactive).

`O=C(c1cccnc1)N1CCN(Cc2ccc3c(c2)OCO3)CC1`: the viability in assay [1] is 89.6% (inactive); in assay [2], 95.8% (inactive); in assay [3] (setting [6]) it was 81.4%; in assay [3] (setting [7]), 95.8%. Also, the differential viability (reversal) in assay [3] (H69AR cells + 2 uM doxorubicin) was 14.4% (inactive). The inhibition is -7.73% (inactive) in assay [4] and 1.75% (inactive) in assay [5].

For the compound `Cc1cccc(OCC(=O)Nc2ccccc2N2CCN(C(=O)C(C)C)CC2)c1C`, the viability in assay [1] is 88.3% (inactive); in assay [2], 88.8% (inactive); in assay [3] (setting [6]) it was 86%; in assay [3] (setting [7]), 88.8%. Besides, in assay [3] (H69AR cells + 2 uM doxorubicin), the differential viability (reversal) was 2.79% (inactive). In addition, the inhibition is -1.95% (inactive) in assay [4] and 4.13% (inactive) in assay [5].

For `CCNc1oc(COc2cccc(C)c2)nc1C#N`, the viability was 101% (inactive) in assay [1], 90.9% (inactive) in assay [2], 77.1% in assay [3] (setting [6]) and 90.9% in assay [3] (setting [7]). Also, the differential viability (reversal) in assay [3] (H69AR cells + 2 uM doxorubicin) was 13.8% (inactive). The inhibition was -7.53% (inactive) in assay [4] and -10.3% (inactive) in assay [5].

Regarding `CC(C)c1nnc(NC(=O)CCC(=O)NCc2ccc3c(c2)OCO3)s1`, the viability in assay [1] was 103% (inactive); in assay [2], 97.7% (inactive); in assay [3] (setting [6]), 99.1%; in assay [3] (setting [7]), 97.7%. Besides, the differential viability (reversal) in assay [3] (H69AR cells + 2 uM doxorubicin) was -1.39% (inactive). Besides, the inhibition in assay [4] was -5.2% (inactive); in assay [5], 2.86% (inactive).

As for `CCOCCCNC(=O)C1CCCN(S(=O)(=O)CC)C1` (stereo not given), the viability in assay [1] is 115% (inactive); in assay [2], 94.5% (inactive); in assay [3] (setting [6]) it was 97.6%; in assay [3] (setting [7]) it was 94.5%. In assay [3] (H69AR cells + 2 uM doxorubicin), the differential viability (reversal) was -3.11% (inactive). Besides, the figures for the inhibition in assay [4] and in assay [5] were -6.53% (inactive) and 2.06% (inactive), respectively.

With `CCCC(=O)N1CCN(c2ccc(NC(=O)c3ccc(Br)o3)cc2)CC1`, the viability was 125% (inactive) in assay [1], 104% (inactive) in assay [2], 101% in assay [3] (setting [6]) and 104% in assay [3] (setting [7]). In addition, the differential viability (reversal) in assay [3] (H69AR cells + 2 uM doxorubicin) was 3.6% (inactive). The values for the inhibition in assay [4] and in assay [5] were 1.58% (inactive) and -2.22% (inactive), respectively.

With `OCCn1c(CSc2nnc(-c3ccco3)n2-c2ccccc2)nc2ccc(Cl)cc21`, the viability was 68.7% (inactive) in assay [1], 84.9% (inactive) in assay [2], 81.7% in assay [3] (setting [6]) and 84.9% in assay [3] (setting [7]). In addition, the differential viability (reversal) in assay [3] (H69AR cells + 2 uM doxorubicin) is 3.29% (inactive). Moreover, the inhibition is -5.45% (inactive) in assay [4] and -3.97% (inactive) in assay [5].

For `CCCSc1nc(N)c(C#N)c(-c2ccc(C)cc2)c1C#N`, the viability in assay [1] is 79.6% (inactive); in assay [2], 70.3% (inactive); in assay [3] (setting [6]), 80.4%; in assay [3] (setting [7]), 70.3%. Further, the differential viability (reversal) in assay [3] (H69AR cells + 2 uM doxorubicin) was -10.1% (inactive). For the same compound, the results for the inhibition in assay [4] and in assay [5] were -2.67% (inactive) and 4.76% (inactive), respectively.

For the compound `CC(=O)Nc1ccc(N2CCN(Cc3ccccc3F)CC2)cc1`, the viability in assay [1] is 88.8% (inactive); in assay [2], 92.5% (inactive); in assay [3] (setting [6]), 83.8%; in assay [3] (setting [7]), 92.5%. The differential viability (reversal) in assay [3] (H69AR cells + 2 uM doxorubicin) is 8.67% (inactive). In addition, the inhibition in assay [4] was -0.91% (inactive); in assay [5], 1.11% (inactive).

Turning to `Cc1nc(NC2=NCN(CCc3ccccc3)CN2)nc2c(C)cccc12`, the viability in assay [1] was 81.9% (inactive); in assay [2], 78% (inactive); in assay [3] (setting [6]) it was 93.7%; in assay [3] (setting [7]) it was 78%. Moreover, in assay [3] (H69AR cells + 2 uM doxorubicin), the differential viability (reversal) was -15.7% (inactive). Moreover, the inhibition in assay [4] was -3.82% (inactive); in assay [5] it was 4.76% (inactive).

On to `CCOc1ccc(C(=O)Cc2ccc3oc(C(=O)O)cc3c2)c(O)c1`, for which the viability in assay [1] was 89.4% (inactive); in assay [2], 98.8% (inactive); in assay [3] (setting [6]) it was 88.4%; in assay [3] (setting [7]), 98.8%. For the same compound, the differential viability (reversal) in assay [3] (H69AR cells + 2 uM doxorubicin) was 10.4% (inactive). The inhibition in assay [4] is -4.29% (inactive); in assay [5], 7.62% (inactive).

Take `N#Cc1c(-c2ccccc2)nc(N2CCCCCC2)[nH]c1=O`: the viability was 91.5% (inactive) in assay [1], 88.2% (inactive) in assay [2], 91.7% in assay [3] (setting [6]) and 88.2% in assay [3] (setting [7]). Moreover, the differential viability (reversal) in assay [3] (H69AR cells + 2 uM doxorubicin) is -3.53% (inactive). Moreover, the inhibition in assay [4] is -4.8% (inactive); in assay [5] it was -3.02% (inactive).
